The text below walks through data of PubChem BioAssay (Tox21).

Structures are written as SMILES. Values without a mark were called inactive. Inconclusive results are not listed. Calls of active or inactive are those of the source. Calls come from the whole dose curve; as a rule, active = well fitted curve in the direction sought with a large enough effect in the repeat runs; inconclusive = weak or mixed curves; inactive = no such curve, though single readings can be large; an effect the other way counts as inactive or inconclusive.

Experiment [1] in a line: A CellTox Green Cytotoxicity Assay to monitor cytotoxicity in HEK293 cells - 32 hour (AID 1224881). Note: nearly all actives have a fitted effect of over 40% in size. Note: potency is the fitted concentration of half-maximal effect. The gist of the method: (§1)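 HEK293 cells, 600/well, were preincubated 5 hours and then exposed to compounds at 37 C for up to 40 hours. A cell-impermeant cyanine dye staining dead-cell DNA was read by fluorescence at 0, 8, 16, 24, 32 and 40 h time points.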
Experiment [2] in a line: A CellTox Green Cytotoxicity Assay to monitor cytotoxicity in HepG2 cells - 0 hour (AID 1224882). Note: nearly all actives have a fitted effect of over 35% in size. The gist of the method:
(§2)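 HepG2 cells, 600/well, preincubated 5 h with CellTox Green dye, then exposed to Tox21 compounds in DMSO at 37 C for up to 40 h. Dead-cell DNA fluorescence read at the indicated time point.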

The nature of experiment [3]: A CellTox Green Cytotoxicity Assay to monitor cytotoxicity in HepG2 cells - 32 hour (AID 1224883). Note: nearly all actives have a fitted effect of over 50% in size. Note: potency is the fitted concentration of half-maximal effect. The procedure, abridged:
as §2

The nature of experiment [4]: A CellTox Green Cytotoxicity Assay to monitor cytotoxicity in HEK293 cells - 8 hour (AID 1224884). Note: nearly all actives have a fitted effect of over 35% in size. Note: potency is the fitted concentration of half-maximal effect. The gist of the method: as §1
The nature of experiment [5]: qHTS RealTime-Glo MT Cell Viability Assay in HepG2 cells - 16 hour (AID 1224885). Note: nearly all actives have a fitted effect of over 50% in size. The gist of the method:
(§3)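 Luminescence read-out: viable HepG2 cells reduce a prosubstrate to a NanoLuc substrate, giving a signal proportional to live cell number. Reads taken at 0, 8, 16, 24, 32 and 40 h of compound exposure at 37 C.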

Experiment [6] is described as follows: qHTS RealTime-Glo MT Cell Viability Assay in HEK293 cells - 24 hour (AID 1224886). Note: top concentration of the series differs between compounds; nearly all actives have a fitted effect of over 50% in size. The gist of the method: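 Nonlytic real-time viability readout: viable cells convert prosubstrate to NanoLuc substrate, giving luminescence proportional to live cell number. HEK293, 600 cells/well, compound added after 5 h, continuous culture at 37 C.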
Experiment [7] in a line: qHTS RealTime-Glo MT Cell Viability Assay in HEK293 cells - 8 hour (AID 1224887). Note: top concentration of the series differs between compounds; nearly all actives have a fitted effect of over 50% in size. The gist of the method:
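600 cells/well were plated with the nonlytic NanoLuc/prosubstrate reagent, pre-incubated 5 h, then given 23 nL of compound in DMSO. Incubation at 37 C for 40 h, with luminescence from viable-cell-reduced substrate read repeatedly from 0 h.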

The nature of experiment [8]: A CellTox Green Cytotoxicity Assay to monitor cytotoxicity in HEK293 cells - 16 hour (AID 1224888). Note: nearly all actives have a fitted effect of over 35% in size. Note: potency is the fitted concentration of half-maximal effect. The gist of the method: as §1
Experiment [9] is described as follows: qHTS RealTime-Glo MT Cell Viability Assay in HepG2 cells - 0 hour (AID 1224889). Note: nearly all actives have a fitted effect of over 50% in size. The procedure, abridged: as §3
Experiment [10] can be described thus: A CellTox Green Cytotoxicity Assay to monitor cytotoxicity in HepG2 cells - 8 hour (AID 1224890). Note: nearly all actives have a fitted effect of over 45% in size. The gist of the method: as §2
% is set by controls: 0 for no effect and ±100 for the full control effect.

With `CCNc1cc(O)ccc1C`, in [1], the Potency was 34.3 µM (active). The Potency result in [2], in experiment [3], in experiment [4], in experiment [5], in experiment [6] and in [7] was “inactive” each time.
Turning to `NCC(=O)CCC(=O)O`, the Potency entry in experiment [1], in [2], in [3], in experiment [4], in experiment [5] and in experiment [6] was “inactive” in each case. Also, the Potency entry in experiment [7], in experiment [8], in experiment [9] and in experiment [10] was “inactive” each time.
With `C1CCCNCCC1`, the Potency entry in [1], in experiment [2], in experiment [3], in experiment [4], in experiment [5] and in [6] was “inactive” in each case. For the same compound, the Potency entry in experiment [7], in experiment [8] and in [9] was “inactive” in each case.
In the case of `CCN(CC)CCNC(=O)c1cc(Br)c(N)cc1OC`, the Potency entry in experiment [1], in experiment [2], in [3], in [4], in experiment [5] and in experiment [6] was “inactive” in each case. For the same compound, the Potency result in experiment [7], in experiment [8], in experiment [9] and in experiment [10] was “inactive” each time.
On to `O=[N+]([O-])c1ccc(NCCO)c(OCCO)c1`, for which the Potency result in experiment [1], in experiment [2], in experiment [3], in experiment [4], in experiment [5] and in experiment [6] was “inactive” each time. Moreover, the Potency entry in [7], in experiment [8] and in [9] was “inactive” each time.
Turning to `CC1(c2ccccc2)OC(C(=O)O)=CC1=O` (stereo not drawn), the Potency entry in [1], in experiment [2], in experiment [3], in [4], in [5] and in experiment [6] was “inactive” each time. For the same compound, the Potency entry in [7], in experiment [8], in [9] and in [10] was “inactive” each time.
For `CCOC(=O)c1cccnc1`, the Potency result in experiment [1], in [2], in experiment [3], in experiment [4], in experiment [5] and in experiment [6] was “inactive” in each case. Also, the Potency entry in experiment [7], in experiment [8], in experiment [9] and in experiment [10] was “inactive” in each case.
Consider `NC(N)=NCCC[C@H](N)C(=O)O`, for which the cytotoxicity increase is -21.7% [at 6.97 µM] in [1], -4.17% [at 6.97 µM] in experiment [3], -18% [at 6.97 µM] in experiment [4] and -1.13% [at 6.97 µM] in experiment [10]. Further, the cytotoxicity in experiment [2] was 1.18% [at 6.97 µM]. For the same compound, the activity change, negative = cytotoxic in experiment [5] is 0.73% [at 6.97 µM]. Besides, the activity change, negative = cytotoxicity is 4.77% [at 6.97 µM] in experiment [6], 6.66% [at 6.97 µM] in experiment [7] and 0.79% [at 6.97 µM] in [9]. The activity change in experiment [8] was -19.2% [at 6.97 µM, stronger effect = higher value].
Take `c1cc(CCCc2ccncc2)ccn1`: the Potency entry in experiment [1], in experiment [2], in experiment [3], in [4], in [5] and in [6] was “inactive” in each case. The Potency entry in [7], in experiment [8], in experiment [9] and in experiment [10] was “inactive” throughout.
For `CNC(=O)CN(CCN(CCN(CC(=O)[O-])CC(=O)NC)CC(=O)[O-])CC(=O)[O-].O.[Gd+3]`, the Potency result in experiment [1], in experiment [2], in experiment [3], in experiment [4], in experiment [5] and in experiment [6] was “inactive” throughout. Moreover, the Potency result in experiment [7], in experiment [8], in experiment [9] and in experiment [10] was “inactive” each time.
Consider `CCCCCCCCCCCCCCOS(=O)(=O)O`, for which the Potency in experiment [1] was 43.6 µM (active); in experiment [3] it was 38.9 µM (active); in [4] it was 21.9 µM (active); in experiment [8], 43.6 µM (active). Besides, the Potency result in [2], in [5], in [6], in experiment [7] and in experiment [9] was “inactive” throughout.
As to `C=CC1CC2C=CC1C2` (stereo not drawn), the Potency result in [1], in experiment [2], in experiment [3], in experiment [4], in experiment [5] and in experiment [6] was “inactive” each time. Moreover, in experiment [7], the Potency result was “inactive”.
`O=C(OCCc1ccccc1)c1ccccc1`: the Potency result in [1], in experiment [2], in [3], in [4], in [5] and in experiment [6] was “inactive” throughout. Moreover, the Potency entry in experiment [7], in experiment [8], in experiment [9] and in experiment [10] was “inactive” each time.
Regarding `Nc1cc(C(=O)O)c(O)c(S(=O)(=O)O)c1`, the Potency entry in experiment [1], in [2], in experiment [3], in experiment [4], in [5] and in experiment [6] was “inactive” throughout. In addition, the Potency entry in [7], in experiment [8], in experiment [9] and in [10] was “inactive” throughout.
Take `CC[N+](C)(CC)CCOC(=O)C(O)(c1ccccc1)C1CCCCC1` (stereo not drawn): the Potency entry in experiment [1], in [2], in [3], in experiment [4], in [5] and in [6] was “inactive” in each case. The Potency entry in [7], in experiment [8], in [9] and in experiment [10] was “inactive” throughout.
On to `CCCCC(CC)COC(=O)COc1ccc(Cl)cc1Cl` (stereo not drawn), for which the Potency result in experiment [1], in [2], in [3], in experiment [4], in [5] and in [6] was “inactive” in each case. Besides, the Potency entry in [7], in [8], in experiment [9] and in experiment [10] was “inactive” throughout.
Turning to `COc1cccc(N(C)C(=S)Oc2ccc3c(c2)CCCC3)n1`, the Potency entry in experiment [1], in [2], in [3], in [4], in experiment [5] and in experiment [6] was “inactive” throughout. In addition, the Potency entry in experiment [7], in experiment [8] and in experiment [9] was “inactive” each time.
`CN1CCN(C(c2ccccc2)c2ccccc2)CC1`: the Potency result in experiment [1], in experiment [2], in experiment [3], in experiment [4], in experiment [5] and in experiment [6] was “inactive” each time. In addition, the Potency entry in experiment [7], in experiment [8] and in experiment [9] was “inactive” in each case.
With `O=P(O)(OCc1ccccc1)OCc1ccccc1`, the Potency entry in experiment [1], in experiment [2], in experiment [3], in [4], in experiment [5] and in experiment [6] was “inactive” in each case. The Potency entry in [7], in experiment [8], in experiment [9] and in [10] was “inactive” each time.
For the compound `CN(C)CCN(Cc1ccccc1)c1ccccn1`, the Potency entry in [1], in experiment [2], in experiment [3], in [4], in [5] and in experiment [6] was “inactive” throughout. In addition, the Potency entry in experiment [7], in experiment [8], in [9] and in experiment [10] was “inactive” throughout.
As for `NCc1ccccc1Sc1ccccc1CO`, the Potency entry in experiment [1], in experiment [2], in experiment [3], in experiment [4], in experiment [5] and in experiment [6] was “inactive” throughout. Besides, the Potency result in [7], in experiment [8], in experiment [9] and in experiment [10] was “inactive” in each case.
For `C[C@@H](c1ncncc1F)C(O)(Cn1cncn1)c1ccc(F)cc1F` (stereo partly drawn), the Potency entry in [1], in experiment [2], in [3], in [4], in experiment [5] and in [6] was “inactive” each time. Besides, the Potency result in [7], in experiment [8] and in experiment [9] was “inactive” each time.
`Nc1cccc([N+](=O)[O-])c1`: the Potency result in experiment [1], in experiment [2], in experiment [3], in experiment [4], in experiment [5] and in experiment [6] was “inactive” throughout. The Potency result in experiment [7], in experiment [8], in experiment [9] and in experiment [10] was “inactive” in each case.
As to `CCCCO`, the Potency result in experiment [1], in experiment [2], in [3], in experiment [4], in [5] and in [6] was “inactive” in each case. The Potency result in [7], in experiment [8], in experiment [9] and in experiment [10] was “inactive” throughout.
